We go through 10 molecules from PubChem BioAssay AID2284358 (EPA ToxCast).

For orientation: AC50 means the concentration at which the activity in the assay is half-maximal.

Results filed as inconclusive are left out. The source made the active and inactive calls. The calls were made as follows: active = hit-call score of the fitted dose curve at least 0.9, where 1 is the maximum; inconclusive = response in the unintended direction; inactive = score below 0.9.

zebrafish Retinoid X Receptor beta (RXRb), rxrba (gene 30530), sequence (Q7SYN5 whole entry, looked up): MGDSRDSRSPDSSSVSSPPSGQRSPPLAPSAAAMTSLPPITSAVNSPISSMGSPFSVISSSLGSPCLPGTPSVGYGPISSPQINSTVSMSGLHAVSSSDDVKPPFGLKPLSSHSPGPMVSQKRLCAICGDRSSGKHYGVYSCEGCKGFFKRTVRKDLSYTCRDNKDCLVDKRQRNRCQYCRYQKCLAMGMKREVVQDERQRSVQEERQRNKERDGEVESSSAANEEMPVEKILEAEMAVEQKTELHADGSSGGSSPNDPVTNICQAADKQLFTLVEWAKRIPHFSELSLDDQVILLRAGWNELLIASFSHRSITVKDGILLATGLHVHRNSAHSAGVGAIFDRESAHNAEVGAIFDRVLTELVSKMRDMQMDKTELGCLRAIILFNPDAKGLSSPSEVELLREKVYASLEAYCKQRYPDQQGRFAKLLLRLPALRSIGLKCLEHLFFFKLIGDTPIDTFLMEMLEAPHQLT

This test deals with zebrafish Retinoid X Receptor beta (RXRb), rxrba (gene 30530) (UniProt Q7SYN5). The experiment in a line: ATG_zfRXRb_EcoTox2: Attagene TRANS-FACTORIAL EcoTox-2 HepG2 Assay for zebrafish Retinoid X Receptor beta (RXRb). As for the experimental part:
ATG_EcoTox2 is a cell-based, multiplexed assay created by modifying the existing Attagene TRANS-FACTORIAL system to include a panel of nuclear receptors from some or all the following species: human (Homo sapiens), african clawed frog (Xenopus laevis), rainbow trout (Oncorhynchus mykiss), japanese medaka (Oryzias latipes), and zebrafish (Danio rerio). The ECOTOX2-FACTORIAL format uses HepG2, a human liver cell line, with measurements taken at 24 hours after chemical dosing in a 24-well plate. ATG_zfRXRb_EcoTox2 is one of 29 assay components calculated in the ATG_EcoTox2 assay. It is designed to make measurements of mRNA induction, a form of inducible reporter, as detected with fluorescence intensity signals by Reverse transcription polymerase chain reaction (RT-PCR) and Capillary electrophoresis technology.The assay endpoint ATG_zfRXRb_EcoTox2 was analyzed in the positive analysis fitting direction relative to DMSO as the negative control and baseline of activity. Using a type of inducible reporter, measures of mRNA for gain-of-signal activity can be used to understand the reporter gene at the transcription factor-level as they relate to the gene RXRb. Furthermore, this assay endpoint can be referred to as a primary readout, because this assay has produced multiple assay endpoints where this one serves a reporter gene function. To generalize the intended target to other relatable targets, this assay endpoint is annotated to the nuclear receptor intended target family, where the subfamily is non-steroidal.
Human liver HepG2 cells are transiently transfected with multiple reporter transcription units (MRTUs) in 6-well plates using FuGene 6 reagent (Roche; 3 ml FuGene/1 mg DNA). The MRTU constructs are regulated by a cis-regulating element (promoter). Each RTU expresses a GAL4-UAS that regulates the transcription of a nearby target reporter gene sequence. A major difference between the CIS and TRANS system is that in CIS activities of endogenous TFs are measured, whereas the TRANS assay evaluates changes in activities of exogenous, chimeric NR-Gal4 proteins. […] At the end of 24 hour incubation, total RNA was isolated using TriZol reagent (Invitrogen). The isolated RNA is then reverse-transcribed using oligo(dT) primer and Mo-MLV reverse transcriptase (Invitrogen) with DNAse I (Ambion) treatment for 30 min. The one-tenth of the produced cDNA was amplified by PCR using Taq DNA polymerase (Invitrogen) and two reporter sequence-specific primers. The PCR products were fluorescently labeled by primer extension with 6-arboxyfluorescein (6-FAM) 5'-labeled reporter sequence-specific primer (2 min at 95 C, 20 s at 68 C and 10 min at 72 C) and these products were digested with 5U of HpaI (New England Biolabs) for 2h at 37 C. The fragments were purified using Qiaquick PCR columns (Qiagen), analyzed on an ABI 3130xL genetic analyzer (Applied Biosystems) with peak positions identified by using a set of X-rhodamine (ROX)-labeled MapMarker1000 molecular weight standards (BioVentures). The raw capillary electrophoresis data was processed using Attagraph software (Attagene).
As for `CC(C)(Oc1ccc(CCNC(=O)c2ccc(Cl)cc2)cc1)C(=O)O`, the result was inactive. On to `C=C(c1ccc(C(=O)O)cc1)c1cc2c(cc1C)C(C)(C)CCC2(C)C`, for which the AC50 is 597 nM (active). In the case of `Cc1ccc(C)c(OCCCC(C)(C)C(=O)O)c1`, the result was inactive. Same read-out and setting: as for `C[C@@H]1C[C@H]2[C@@H]3CCC4=CC(=O)C=C[C@]4(C)[C@@]3(F)[C@@H](O)C[C@]2(C)[C@@]1(O)C(=O)COP(=O)(O)O`, the entry is “inactive”; as for `CC(c1cc2ccccc2s1)N(O)C(N)=O` (stereo not given), “inactive”; as for `Cc1cccc(Nc2cc(Cl)nc(SCC(=O)O)n2)c1C`, “inactive”. Still for that read-out and setting: the same measure for `CC(C)(Oc1ccc(C2CC2(Cl)Cl)cc1)C(=O)O` (stereo not given): “inactive”; for `C[C@]12C=CC(=O)C=C1CC[C@@H]1[C@@H]2C(=O)C[C@@]2(C)[C@H]1CC[C@]2(O)C(=O)CO`: “inactive”; for `CC(C)(Oc1ccc(Cl)cc1)C(=O)O`: “inactive”. The same measure, in the same setting: the same measure for `Cc1c(C)c2c(c(C)c1O)CCC(C)(COc1ccc(CC3SC(=O)NC3=O)cc1)O2` (stereo not given): “inactive”.
